Test [1] in a line: ATG_XTT_Cytotoxicity: Cytotoxicity Assessment in the Attagene TRANS-FACTORIAL HepG2 Assay (AID 2283584). In a few lines:
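HepG2 cells transiently transfected with GAL4-UAS multiple reporter units, dosed 24 h; cytotoxicity read by XTT as loss of signal versus DMSO baseline.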

The nature of test [2]: TOX21_p53_BLA_p2_viability: Viability Assessment in the Tox21 HCT-116 p53 Agonism Beta-lactamase Assay, Phase 2 (AID 2283591).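 Further: compound exposure lasted 16 h at 37 °C; actives lower the ATP signal meaning cytotoxicity.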 In a few lines: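 HCT116 p53-bla cells, 4000/well, dosed after 5 h plating (217-fold dilution of DMSO stocks) and incubated 16 h at 37C. Viability taken as cellular ATP by CellTiter-Glo luminescence after 30 min RT; signal loss marks cytotoxicity.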

In test [3] the target is Cellular tumor antigen p53 (Homo sapiens) (UniProt P04637). Kind of test: TOX21_p53_BLA_p2_ratio: Tox21 HCT-116 p53 Agonism Beta-lactamase Assay, Ratio, Phase 2 (AID 2283592). Summed up: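 HCT-116 cells with p53-responsive beta-lactamase reporter, 4000 cells/well, preincubated 5 h, then compound in DMSO (217-fold dilution) for 16 h at 37C. CCF4-AM substrate 2 h at room temperature; 460/530 nm emission ratio fitted upward versus DMSO.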
Cellular tumor antigen p53 (Homo sapiens), sequence (P04637 whole entry, looked up): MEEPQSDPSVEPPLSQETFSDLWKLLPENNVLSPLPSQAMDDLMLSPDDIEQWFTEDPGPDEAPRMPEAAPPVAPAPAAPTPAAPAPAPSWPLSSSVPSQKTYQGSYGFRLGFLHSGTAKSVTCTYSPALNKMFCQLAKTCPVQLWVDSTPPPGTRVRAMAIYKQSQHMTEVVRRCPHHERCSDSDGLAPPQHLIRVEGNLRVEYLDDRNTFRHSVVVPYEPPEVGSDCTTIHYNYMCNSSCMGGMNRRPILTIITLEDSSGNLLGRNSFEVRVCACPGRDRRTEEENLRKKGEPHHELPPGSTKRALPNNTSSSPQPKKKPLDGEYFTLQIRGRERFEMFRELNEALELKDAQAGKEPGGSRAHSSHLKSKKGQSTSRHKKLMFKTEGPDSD

The nature of test [4]: TOX21_p53_BLA_p3_viability: Viability Assessment in the Tox21 HCT-116 p53 Agonism Beta-lactamase Assay, Phase 3 (AID 2283593).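 Further: cells exposed to compound for 16 h before reading.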 In a few lines: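 HCT116 cells, 4000/well, dosed 5 h after plating by pin transfer (217-fold dilution from DMSO stock) and incubated 16 h at 37C, 5% CO2. Viability read as ATP luminescence with CellTiter-Glo after 30 min at room temperature.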
Test [5] can be described thus: TOX21_p53_BLA_p4_viability: Viability Assessment in the Tox21 HCT-116 p53 Agonism Beta-lactamase Assay, Phase 4 (AID 2283597).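 Further: hits lower the luminescence signal meaning cytotoxicity.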 In a few lines:
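HCT-116 p53-bla cells, 4000/well, dosed after 5 h attachment and incubated 16 h at 37 °C, 5% CO2. Viability from CellTiter-Glo ATP luminescence after 30 min at room temperature, taken after the beta-lactamase read; loss of signal indicates cytotoxicity.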

The target in test [6] is Cellular tumor antigen p53 (Homo sapiens) (UniProt P04637). Briefly: TOX21_p53_BLA_p5_ratio: Tox21 HCT-116 p53 Agonism Beta-lactamase Assay, Ratio, Phase 5 (AID 2283599). In a few lines: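 HCT-116 p53-bla cells (4000/well) plated 5 h, dosed with compound (217-fold DMSO dilution) for 16 h at 37 C; CCF4-AM substrate 2 h at room temperature. Activity is the 460/530 nm emission ratio (405 nm excitation), fitted in gain-of-signal direction versus DMSO.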

For test [7] the target is unchanged. Briefly: TOX21_p53_BLA_p4_ratio: Tox21 HCT-116 p53 Agonism Beta-lactamase Assay, Ratio, Phase 4 (AID 2283601). Summed up:
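HCT-116 p53 beta-lactamase reporter cells (4000/well) preincubated 5 h, then compound (217-fold dilution of DMSO stock) for 16 h at 37C. CCF4-AM substrate added 2 h at room temperature; 460/530 nm emission ratio fitted upward versus DMSO.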

For test [8] the target is unchanged. Kind of test: TOX21_p53_BLA_p3_ratio: Tox21 HCT-116 p53 Agonism Beta-lactamase Assay, Ratio, Phase 3 (AID 2283596). Summed up: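 HCT116 p53-bla cells (4000/well) given compound in DMSO (217-fold dilution) after 5 h, incubated 16 h at 37C. CCF4-AM substrate 2 h at room temperature; 460/530 nm emission ratio, gain fitted against DMSO.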
The nature of test [9]: TOX21_p53_BLA_p5_viability: Viability Assessment in the Tox21 HCT-116 p53 Agonism Beta-lactamase Assay, Phase 5 (AID 2283600). In a few lines:
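HCT-116 p53 beta-lactamase reporter cells, 4000/well, were exposed to compound (pin transfer, 217-fold dilution) for 16 hours at 37C. Cellular ATP was read by CellTiter-Glo luminescence after 30 min at room temperature.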

The values that follow come from PubChem BioAssay (EPA / NIEHS).

Inconclusive results are not listed. Where a structure was tested more than once in an assay, its records may differ in their call. Calls of active or inactive are those of the source. How the source made its calls: active means hit-call score of the fitted dose curve at least 0.9, where 1 is the maximum; inconclusive means response in the unintended direction; inactive means score below 0.9.

For the compound `CCC(C)C=O` (configuration not stated), the outcome in test [1], in [2], in [3], in test [4], in [5] and in test [6] was inactive. Moreover, the result in test [7] was inactive.

Regarding `CCCOCCOCCOCCO`, the outcome in [1], in test [2], in [3], in test [8], in [5] and in test [6] was inactive. Also, the compound was classed as inactive in test [9] and in [7].

For `O=C(O)c1cc2ccccc2nc1C(=O)O`, the call in test [1], in [2], in test [3], in test [5], in [6] and in test [7] was inactive.

With `CC(=O)[C@@]1(O)CC[C@H]2[C@@H]3C[C@H](C)C4=CC(=O)C=C[C@]4(C)[C@@]3(F)[C@@H](O)C[C@@]21C`, the outcome in [1], in [2], in test [3], in [8], in test [5] and in test [6] was inactive. In addition, the outcome in [7] was inactive.

For the compound `CC(=O)C=CC1C(C)=CCC(C)C1(C)C` (configuration not stated), the outcome in [1], in test [3], in test [4], in test [6] and in test [7] was inactive.

`C=C(C)C(=O)OCC(C)C`: the result in test [1], in [2], in test [4], in [8], in test [6] and in [7] was inactive.

As for `C(=CC=Nc1ccccc1)C=CNc1ccccc1`, the compound was called inactive in test [1], in test [3], in [4], in [8], in test [5] and in test [6].

Take `CC(C)c1ccc(C=O)cc1`: the call in [1], in [3] and in test [4] was inactive.

Consider `Cc1ccccc1C`, for which the result in test [1], in test [3], in test [4], in test [6], in test [9] and in [7] was inactive.

On to `C=CCCCCCCCCC(=O)OCCCC`, for which the compound was called inactive in test [1], in test [3], in test [8] and in [6].

Turning to `CCC(C)(C)C1CCCCC1OC(C)=O` (configuration not stated), the compound was called inactive in test [1], in test [3], in [4], in test [8], in test [6] and in test [9]. The result in test [7] was inactive.

As to `O=CN1CCCCC1`, the result in test [1], in [3], in [4], in test [8], in test [6] and in test [9] was inactive. The outcome in test [7] was inactive.

Take `O=c1c2ccccc2nnn1CCl`: the result in test [1], in test [2], in test [4], in [8], in [5] and in test [6] was inactive. Further, the outcome in test [9] and in [7] was inactive.

Regarding `C=C(C)[C@H]1CC=C(C)CC1`, the call in [1], in test [2], in [6] and in test [7] was inactive.

Regarding `CC(C)(C)C(=O)C=Cc1ccc(Cl)cc1`, the outcome in test [1], in test [3], in [4], in test [8], in [5] and in test [6] was inactive. The result in test [7] was inactive.

For the compound `CC1=CC[C@H](C(C)C)C=C1`, the compound was classed as inactive in [1], in test [2], in [4], in test [5] and in test [9].

Regarding `CCCCCCCCC(=O)OCC`, the compound was called inactive in test [1], in [2], in [8], in test [5], in test [6] and in [9].

For `CC(C)c1ccc(C#N)cc1`, the result in [1], in test [3], in test [4], in [9] and in test [7] was inactive.

On to `CCN(CCO)c1cccc(C)c1`, for which the call in test [1], in test [3], in test [8] and in test [6] was inactive.

Usually AC50 stands for the midpoint of the concentration-response curve, whichever way the signal moves. Take `O=C(c1ccc(O)cc1)c1ccc(O)cc1O`: the compound was classed as inactive in test [1], in test [3], in test [8], in [6] and in test [7]. Also, the AC50 in test [8] is 68.5 µM (active); in test [6], 86.2 µM (active); in test [7], 72.9 µM (active).

On to `O=c1n(CCO)c(=O)n(CCO)c(=O)n1CCO`, for which the compound was classed as inactive in [1], in test [2], in test [8], in [5], in test [6] and in [9]. In addition, the result in test [7] was inactive.

As for `CC(=O)c1ccc2c(c1)CCCC2`, the compound was called inactive in [1], in [2], in test [4], in test [8] and in test [7].

For `Cc1ccc2c(c1)C(=O)c1ccccc1C2=O`, the call in test [1], in test [3], in [8] and in test [6] was inactive.

For `COCCOCCOCCOCCOC`, the compound was classed as inactive in [1], in test [2], in [5], in [9] and in test [7].

In the case of `CCCCCC/C=C\CCCCCCCC(=O)O`, the compound was classed as inactive in test [1], in [2], in test [8], in test [9] and in [7]. For the same compound, the AC50 in [4] was 76.5 µM (active).

With `CCCCC(CC)COC(=O)c1ccccc1O` (configuration not stated), the compound was called inactive in test [1], in test [2], in test [4], in test [5], in [9] and in [7].
